From PubChem BioAssay (NCI) come the findings set out here.

Structures are written as SMILES. This is part of a sample that, as a whole, favours compounds with a hit. Of some 83,000 tested, about 20% had one in any assay.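 Step 1: grow cells in 96-well plates. Step 2: add test compound at a single concentration. Step 3: incubate 48 h. Step 4: record percent growth.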 Values without a mark were called inactive. Calls of active or inactive are those of the source. Rule for the calls: active = growth percent below 10; inactive = the rest.

What all share (assay): NCI-60 one-dose screen, 48 h (100 = growth as untreated, 0 = no growth, -100 = all killed)
Common to all, as to details: 10 µM unless noted

Experiment [1] concerns NCI-H23 lung.
For experiment [2], the system named is NCI-H226 lung.
Experiment [3] concerns NCI-H322M lung.
Experiment [4] concerns HOP-62 NSCLC.
For experiment [5], the system named is NCI-H460 lung.
The test system of experiment [6] is HOP-92 NSCLC.
Experiment [7] relates to NCI-H522 lung.
Experiment [8] relates to A549/ATCC NSCLC.
The test system of experiment [9] is 786-0 renal.
Experiment [10] deals with COLO 205 colon.
Experiment [11] relates to DU-145 prostate.
For experiment [12], the system named is MALME-3M melanoma.
Experiment [13] has as its system MDA-MB-231 breast.
In experiment [14] the test system is SF-268 CNS.
In experiment [15] the test system is SF-295 CNS.
The subject of experiment [16] is SF-539 CNS.
In experiment [17] the test system is UACC-257 melanoma.
The subject of experiment [18] is M14 melanoma.
Experiment [19] relates to K-562 leukemia.
Experiment [20] has as its system RXF 393 renal.

Turning to `CCCOc1nc(SCCC)nc2c1cnn2-c1ccccc1`, the growth in experiment [1] is 93.8%; in experiment [2] it was 96.6%; in experiment [3], 137%; in [4], 126%; in [5], 101%; in experiment [6], 98.2%. For the same molecule, the growth in [7] was 3.95% (active); in [8], 100%; in experiment [9], 105%; in [10] it was 103%; in [11], 110%; in experiment [12], 119%. The growth in experiment [13] is 105%; in [14], 87.7%; in experiment [15], 108%; in experiment [16], 98.4%; in experiment [17], 113%; in experiment [18], 109%.

On to `O=C1Nc2c(ccc(Cl)c2Cl)/C1=C/c1ccccn1`, for which the growth in experiment [1] was 81.5%; in [2] it was 93.5%; in [3] it was 93.4%; in experiment [4] it was 88.5%; in experiment [5] it was 97.6%; in experiment [6], 66.2%. Moreover, the growth is 71% in [7]; 13% in experiment [8]; 12.5% in experiment [9]; 108% in [10]; 104% in experiment [11]; 85.5% in [12]. Further, the growth in [13] was 84.7%; in [14], 84.8%; in experiment [15], 107%; in experiment [16] it was 92.8%; in [17], -20.9% (active); in [18] it was 69.9%.

Turning to `O=C(N/N=C/c1cccc(O)c1)c1ccccc1Nc1cccc(C(F)(F)F)c1`, the growth was 96.4% in [1]; 76.7% in experiment [2]; 77.9% in [3]; 73% in experiment [4]; 102% in experiment [5]; 63% in experiment [6]. For the same molecule, the growth in [7] was 90.3%; in experiment [8], 29.1%; in experiment [9], 43.5%; in [10], 117%; in [11], 88.7%; in [12], 76.3%. The growth was 73.8% in experiment [13]; 69.5% in experiment [14]; 52.2% in experiment [15]; 103% in [16]; 64.9% in experiment [17]; 58.8% in experiment [18].

`C=C(C)[C@@H]1CC[C@]2(C(=O)NCCCN(CCC#N)CCC#N)CC[C@]3(C)[C@H](CC[C@@H]4[C@@]5(C)CCC(=O)C(C)(C)[C@@H]5CC[C@]43C)[C@@H]12`: the growth is 109% in [1]; 102% in experiment [2]; 104% in [3]; 105% in experiment [4]; 104% in experiment [5]; 82.4% in experiment [6]. In addition, the growth was 93.5% in experiment [7]; 91.2% in [8]; 94.2% in experiment [9]; 111% in [10]; 105% in [11]; 105% in experiment [12]. Moreover, the growth in [13] was 103%; in experiment [14], 94.6%; in experiment [15], 99.8%; in experiment [16], 94.2%; in experiment [17] it was 91.4%; in [18], 99%.

Consider `CCN(CCNc1cc(OC)cc2cccnc12)CCc1ccccc1`, for which the growth was 78.1% in experiment [1]; 86.2% in [2]; 108% in experiment [3]; 64.9% in [4]; 86% in [5]; 77.2% in experiment [6]. The growth in experiment [7] is 63.7%; in experiment [8], 74.4%; in [9], 87.2%; in experiment [10], 68.8%; in experiment [11], 101%; in experiment [12], 108%. In addition, the growth is 70.7% in experiment [13]; 84% in [14]; 83.5% in [15]; 97.6% in experiment [16]; 77.8% in experiment [17]; 93.4% in [18].

For the molecule `Cc1n[nH]c(C)c1-c1c(C)n[nH]c1C`, the growth in [1] is 8.62% (active); in [2], 56.2%; in experiment [3], 28.6%; in experiment [4] it was 34.5%; in [5], -35.1% (active); in experiment [6], -3.52% (active). The growth in experiment [7] was -8.26% (active); in [8] it was 11.9%; in experiment [9], 6.23% (active); in [11], 9.47% (active); in [19], 5.03% (active); in experiment [12] it was -38.3% (active). The growth in [13] is -14.5% (active); in experiment [20], -47.8% (active); in experiment [14], 19.1%; in [15], 18.8%; in experiment [16] it was -54.6% (active); in [17], 39.6%. For the same molecule, in experiment [18], the growth is -4.4% (active).

As to `COc1ccc(/C=C/C(=O)c2ccc(Nc3ncnc4ccccc34)cc2)cc1OC`, the growth in experiment [1] was 73.3%; in experiment [2] it was 104%; in experiment [3], 92.4%; in [4], 92.8%; in [5] it was 83.8%; in [6], 74%. Besides, the growth in [7] was 92.7%; in experiment [8], 68.3%; in [9], 79.2%; in [10], 109%; in [11], 83.1%; in experiment [12], 101%. Moreover, the growth is 72.1% in [13]; 68.1% in experiment [14]; 79.6% in [15]; 98.1% in experiment [16]; 98.6% in experiment [17]; 64.7% in [18].

As to `Cn1ncc2c(Nc3ccccc3Cl)nc(Cl)nc21`, the growth in experiment [1] was 100%; in [2] it was 88.4%; in [3], 87.3%; in [4], 98.2%; in experiment [5], 114%; in [6], 72.8%. Also, the growth in [7] was 40.5%; in [8], 103%; in experiment [9], 103%; in [10] it was 127%; in experiment [11] it was 139%; in experiment [12] it was 122%. Further, the growth was 87% in experiment [13]; 114% in experiment [14]; 103% in experiment [15]; 102% in experiment [16]; 128% in [17]; 124% in [18].

`O=C(Nc1ccccc1)Oc1ccccc1-c1ccccc1`: the growth is 97.7% in experiment [1]; 93.3% in experiment [2]; 105% in experiment [3]; 74.9% in experiment [4]; 99.7% in experiment [5]; 94.7% in experiment [6]. Also, the growth in experiment [7] was 83.7%; in experiment [8], 73.8%; in experiment [9], 93.5%; in experiment [10] it was 96%; in experiment [11], 105%; in experiment [12], 95%. The growth in [13] is 109%; in [14] it was 96.2%; in experiment [15], 97.4%; in [16] it was 105%; in [17] it was 80.8%; in experiment [18], 85.2%.
